For 40 compounds, growth results are on record in PubChem BioAssay (NCI).

This is part of a sample that, as a whole, favours compounds with a hit. Of some 83,000 tested, about 20% had one in any assay.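 Testing used 96-well plates and a 48-hour single-concentration exposure. Example: -40 means 40% of the starting cells died.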 Unmarked numbers belong to inactive results. Active and inactive are the calls of the source.

This experiment concerns TK-10 renal. The experiment is described as follows: NCI-60 one-dose screen, 48 h (100 = growth as untreated, 0 = no growth, -100 = all killed). To be noted: 10 µM unless noted. The procedure: Growth inhibition of the TK-10 human tumor cell line is measured as a screen for anti-cancer activity. Cells are grown in 96 well plates and exposed to the test compound for 48 hours. Compounds are tested at a single concentration, which is 10^-5 M for most compounds. The reported endpoint is percent growth (GI% or GIPRCNT), where numbers from 0 - 100% represent growth inhibition, and numbers from -100% - 0 represent cell death. For example, a value of 40 represents 60% growth inhibition. A value of 0 means no net growth occurred over the course of the experiment. A value of -40 indicates 40% of cells at the beginning of the experiment died by the end of the experiment. A value of -100 means all cells are dead at the end of the experiment.
NCI-60 Human Tumor Cell Lines Screen was performed using the standard one-dose NCI protocol, which is described in more detail at https://dtp.cancer.gov/discovery_development/nci-60/default.htm.
Compounds with GIPRCNT values below 10 were considered active. Activity score was based on GIPRCNT using the following formula: […]
Score is 0 for GIPRCNT values of 100 or above, 50 for GIPRCNT values of 0, and 100 for GIPRCNT values of -100.
On to `CN(CCCCN(C[C@H]1Cc2ncccc2CN1)[C@H]1CCCc2cccnc21)C1CCC(F)(F)CC1`, for which the growth is 82.4%.

For the compound `COc1cc(-c2nc(N=Nc3c(O)[nH]c4ccc(Br)cc34)[nH]c(=O)c2C#N)cc(OC)c1OC`, the growth is 111%.

On to `Fc1ccccc1-c1nc(-c2nc3cc(Cl)c(Cl)cc3[nH]2)c2ccccn12`, for which the growth was 76.5%.

For `COc1ccc(-c2nc(/C=C3/C(=O)Nc4ccc(F)cc43)c3ccccn23)cc1`, the growth is 116%.

For `CC(=O)Nc1scc[n+]1Cc1ccccc1`, the growth was 113%.

Regarding `COc1ccc(NC(=O)c2c(Nc3ccc(OC)cc3OC)n[nH]c2N)c(OC)c1`, the growth was 117%.

In the case of `O=C(O)COc1ccc(-c2cssc2=S)cc1`, the growth is 93.9%.

On to `N[C@@H]1CCN(C(=O)c2cc3cc(Cl)c(F)c(F)c3[nH]2)C1`, for which the growth was 101%.

For `CC(C)(C)n1cc(-c2ccnc(NCCNS(=O)(=O)c3ccc(Cl)cc3)c2)c(-c2cccc(O)c2)n1`, the growth was 108%.

As for `CCOC(=O)/C(C#N)=C1/C(=O)Nc2ccccc21`, the growth is 130%.

Turning to `CC(=O)OC[C@]12CC[C@H]3[C@@H](C[C@H]4O[C@]45CC=CC(=O)[C@]35C)[C@]1(O)CC[C@@]2(O)[C@@](C)(O)C1CC(C)=C(C)C(=O)O1` (stereo not given in full), the growth was -55% (active).

On to `O=C1c2c(Cl)c(Cl)c(Cl)c(Cl)c2C(=O)C2(Cl)CC=CCC12Cl` (stereo not given), for which the growth was -92.5% (active).

Regarding `O=C1NN(C(=O)c2ccc(Cl)cc2)C(c2ccccc2)=N/C1=C\c1ccc(F)cc1`, the growth was 109%.

Take `O=S(=O)(c1ccc(OCCO)cc1)c1ccc(OCCO)cc1`: the growth is 94.6%.

`O=C(Oc1ccccc1[N+](=O)[O-])C1CCCN1C(=O)OCc1ccccc1` (stereo not given): the growth is 112%.

As to `CC[N+](CC)=c1cc2oc3cc(N(C)C)ccc3nc-2cc1C`, the growth was 54.6%.

Turning to `COc1ccc(CN2CCc3c(Sc4ccccc4)nc(N)nc3C2=O)c(OC)c1`, the growth is 59.9%.

Regarding `CCOC(=O)CN1/C(=N/c2sc3c(c2C(=O)OCC)CCN(C(=O)OCC)C3)SC(=O)/C1=C\C(=O)OC`, the growth is 99%.

Regarding `O=[N+]([O-])c1cc(Cl)c2[nH]c3c(Cl)cc([N+](=O)[O-])cc3c2c1`, the growth was -23.1% (active).

For the compound `O=C(O)/C=C/C(=O)c1ccc(Cl)cc1`, the growth was 105%.

For the compound `CC(C)(C)n1cc(-c2ccnc(NCCCNS(=O)(=O)c3ccc(C(F)(F)F)cc3)c2)c(-c2cccc(O)c2)n1`, the growth is 92.2%.

On to `COc1cc(Cn2cc3c(c2)-c2oncc2CC3)cc(OC)c1OC`, for which the growth is 53.3%.

For the compound `CC12CCC3C4(C)COC(c5ccccc5Cl)OC4CCC3(C)C1CC(C1=CCOC1=O)O2` (stereo not given), the growth is 94.9%.

Take `O=C(NS(=O)(=O)c1ccc2ccccc2c1)n1cc(-c2ccncc2)c(-c2ccc(Cl)c(O)c2)n1`: the growth was 116%.

Regarding `CCN(CC)CCC(CNc1c2ccc(Cl)cc2nc2ccc(OC)cc12)c1ccccc1` (stereo not given), the growth was -11% (active).

Turning to `CC(=O)Oc1csc(N(C(C)=O)c2cccc(C(F)(F)F)c2)n1`, the growth was 108%.

On to `CCOC(=O)c1c(NS(=O)(=O)c2ccc(C)cc2)sc2c1CCC1(C2)OCCO1`, for which the growth was 120%.

On to `Brc1cccc(-c2cc(-c3ccc4c(c3)OCCCO4)[nH]n2)c1`, for which the growth was 71.1% [25 µM].

As for `C=C(C)[C@@H]1CC[C@]2(C(=O)N3CCNCC3)CC[C@]3(C)[C@H](CC[C@@H]4[C@@]5(C)C/C(=C/c6ccncc6)C(=O)C(C)(C)[C@@H]5CC[C@]43C)[C@@H]12`, the growth was 102%.

As to `Cc1ccc(S(=O)(=O)NCCNc2cc(-c3cn(C(C)(C)C)nc3-c3cccc(O)c3)ccn2)cc1`, the growth was 103%.

`COc1ccc(-c2ccc(-c3ccc(C(=N)N)s3)s2)cc1Cl`: the growth was -45.1% (active).

On to `CCN(CC)CCCC(C)Nc1c2ccc(Cl)cc2nc2cc(OC)c(OC)cc12` (stereo not given), for which the growth was 2.47% (active).

Regarding `O=c1[nH]c(Nc2ccc(S(=O)(=O)O)cc2)nc2nc(Nc3ccc(NC(=S)Nc4ccccc4)cc3)nc(-c3ccc(O)cc3O)c12`, the growth is 156%.

Regarding `N/C(=N\C(N)=N\c1nc2ccccc2s1)c1cccc(Br)c1`, the growth is 157%.

`COc1ccc(-c2[nH]nc(N)c2-c2cc(OC)c3c(c2)OCO3)cc1`: the growth is 84.8%.

Take `COc1ccccc1CNCCCN1C(=O)c2ccc3c4c(ccc(c24)C1=O)C(=O)N(CCCNCCCCNCCCN)C3=O`: the growth was -10.1% (active).

As to `COc1ccc(Nc2nc(N)nc3c2CCN(Cc2ccc(OC)cc2OC)C3=O)cc1`, the growth was 84.8%.

As for `Cc1ccc(S(=O)(=O)c2nc(-c3ccccc3)oc2S(C)(=O)=O)cc1`, the growth is -72.8% (active).

Turning to `COc1ccc(-c2nc(/C=N/Nc3cc(C)nc4ccc(Br)cc34)c(C)o2)cc1`, the growth is -51.8% (active).

As for `CC(C)OC(=O)N1CCOCC1`, the growth was 101%.
